Records with an inconclusive call do not appear. Activity calls are given as the source filed them. Calls follow the shape of the dose curve; as a rule, active = well fitted curve in the direction sought with a large enough effect; inconclusive = small, poorly fitted or top-dose-only effect, or another doubt; inactive = no such curve, though single readings can be large; an effect the other way counts as inactive or inconclusive.
Legend:
[1] = molecular target: Cytochrome P450 3A7 (Homo sapiens) (UniProt P24462); experiment: Cytochrome P450 family 3 subfamily A member 7 (CYP3A7) small molecule antagonists: luciferase biochemical qHTS assay (AID 1963596); settings: P450-Glo CYP3A7 enzyme luminescence, 1 h; series mostly up to 57.4 µM; also: % is scaled to controls: 0 for no effect and ±100 for the full control effect; nearly all actives have a fitted effect of over 40% in size
How it was run: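 Compounds were screened in qHTS format for interference with CYP3A7 turnover of a proluciferin substrate. Reactions ran 1 h at room temperature after NADPH regeneration solution was added, then luciferin product was detected by luminescence.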

[2] = Viability qHTS for spleen associated tyrosine kinase inhibitor (SYKi) naive MV4-11 cells (AID 1963823); settings: MV4-11 AML viability, CellTiter-Glo luminescence, 72 h; series mostly up to 45 µM; also: nearly all actives have a fitted effect of over 40% in size; also: potency is read from the fitted curve at half-maximal effect
How it was run: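 Seeding of 500 SYKi-naive MV4-11 cells per well onto pre-dispensed compounds preceded a 72 hr incubation at 37 C. Luminescent CellTiter-Glo signal, read after 10 min at room temperature, reflected viable cells.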

[3] = Viability qHTS for spleen associated tyrosine kinase inhibitor (SYKi) drug resistant MV4-11 cells (AID 1963824); settings: SYKi-resistant MV4-11 viability, CellTiter-Glo, 72 h; series mostly up to 45 µM; also: nearly all actives have a fitted effect of over 35% in size; also: potency is read from the fitted curve at half-maximal effect
How it was run: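 SYK inhibitor-resistant MV4-11 AML cells, 500 per well, added to predispensed compounds and incubated 72 hr at 37 C, 5% CO2. Viability measured by CellTiter-Glo luminescence after 10 min at room temperature.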

[4] = Cellular viability qHTS for adrenocortical cancer (ACC) cell line NCI-H295R (AID 1963990); settings: CellTiter-Glo ATP luminescence, 48 h; series mostly up to 46.1 µM; also: nearly all actives have a fitted effect of over 60% in size; also: potency is read from the fitted curve at half-maximal effect;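 as to activity change, negative = viability loss: 0% = DMSO only wells and -100% = full killing with cytotoxic reference compound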
How it was run: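 Adrenocortical carcinoma cells, suspended at 300 000 cells/mL in serum-free DMEM plus ITS, rested overnight before pin transfer of compound. After two days' incubation, ATP-dependent luminescence was recorded and curve-fitted.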

[5] = Cellular viability qHTS for adrenocortical cancer (ACC) cell line SW-13 (AID 1963989); settings: SW-13 ACC cells viability, CellTiter-Glo, 48 h; activity (max response): active compounds read low;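 also: cells grown in serum-free medium with ITS supplement; % is scaled to controls: 0 for no effect and ±100 for the full control effect; nearly all actives have a fitted effect of over 65% in size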
How it was run: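 IC50 and maximal-response values come from four-parameter logistic fits of titration data. SW-13 cells in serum-free medium received compounds (up to 46 uM final) for 48 h before CellTiter-Glo luminescence.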

Chain of Cytochrome P450 3A7 (Homo sapiens) (P24462 whole entry, looked up): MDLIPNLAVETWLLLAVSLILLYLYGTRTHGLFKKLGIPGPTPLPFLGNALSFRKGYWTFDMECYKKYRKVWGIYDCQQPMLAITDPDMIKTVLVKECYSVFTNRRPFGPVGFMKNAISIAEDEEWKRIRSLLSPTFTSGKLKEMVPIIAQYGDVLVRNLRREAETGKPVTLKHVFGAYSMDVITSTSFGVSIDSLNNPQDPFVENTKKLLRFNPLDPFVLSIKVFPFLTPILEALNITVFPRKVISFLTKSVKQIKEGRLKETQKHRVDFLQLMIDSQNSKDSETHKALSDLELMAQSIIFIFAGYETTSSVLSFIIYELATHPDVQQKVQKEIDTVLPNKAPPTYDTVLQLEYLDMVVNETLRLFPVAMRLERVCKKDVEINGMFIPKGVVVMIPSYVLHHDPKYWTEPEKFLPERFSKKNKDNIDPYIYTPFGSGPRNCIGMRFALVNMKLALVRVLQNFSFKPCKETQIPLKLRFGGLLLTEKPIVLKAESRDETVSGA

CCn1c(=O)c(-c2ccn[nH]2)cc2c(C)nc(N)nc21
active: Potency [2] 1.46 µM | Potency [3] 2.91 µM | Potency [4] 7.08 µM
inactive: Potency [1]

CCOC(=O)C(=O)c1csc(NC=O)n1
inactive: Potency [1] | Potency [2] | Potency [3] | activity (max response) [5] 8.44% | Potency [4]

NC(=O)NS(=O)(=O)c1ccc(Cl)cc1
inactive: Potency [1] | Potency [2] | Potency [3] | Potency [4]

CCN[C@@H]1C[C@H](N)[C@@H](OC2OC(CN)=CCC2N)[C@H](O)[C@H]1O[C@H]1OC[C@](C)(O)[C@H](NC)[C@H]1O (some centres not stated)
inactive: activity change, negative = inhibition [1] 12% [at 0.91 µM] | viability (% of control) [2] 111% [at 0.588 µM] | viability, % of control [3] 115% [at 0.588 µM] | activity (max response) [5] -2.24% | activity change, negative = viability loss [4] -3.31% [at 0.587 µM]

Nc1c2c(nc3ccccc13)CCCC2O (configuration not stated)
inactive: Potency [1] | Potency [2] | Potency [4]
active: Potency [3] 0.841 µM

CCOC(=O)n1ccn(C)c1=S
inactive: Potency [1] | Potency [2] | Potency [3] | Potency [4]

Cc1ccc2ccc(Cl)cc2n1
inactive: Potency [1] | Potency [2] | Potency [3] | activity (max response) [5] 15.8% | Potency [4]

O=C(O)Cc1ccc(-c2ccccc2)cc1
inactive: Potency [1] | Potency [2] | Potency [3] | activity (max response) [5] 3.26% | Potency [4]

CC(=O)c1ccc(S(=O)(=O)NC(=O)NC2CCCCC2)cc1
inactive: Potency [1] | Potency [2] | Potency [3] | activity (max response) [5] 9.54% | Potency [4]

CC(O)(P(=O)(O)O)P(=O)(O)O
inactive: Potency [1] | Potency [2] | Potency [3] | activity (max response) [5] 14.2% | Potency [4]

COc1ccccc1N1CCN(CC(O)COc2cc(OC)c(OC)c(OC)c2)CC1 (configuration not stated)
inactive: Potency [1] | Potency [2] | Potency [3] | Potency [4]

CCn1ccc(NS(=O)(=O)c2ccc(N)cc2)nc1=O
inactive: Potency [1] | Potency [2] | Potency [3] | activity (max response) [5] 11.1% | Potency [4]

Cc1cc2c(cc1S(N)(=O)=O)S(=O)(=O)CCC2
inactive: Potency [1] | Potency [2] | Potency [3] | Potency [4]

CCOC(=O)[C@H](CCc1ccccc1)N[C@@H](C)C(=O)N1C(=O)N(C)C[C@H]1C(=O)O
inactive: Potency [1] | Potency [2] | Potency [3] | Potency [4]

NC(=O)COCCN1CCN(C(c2ccccc2)c2ccc(Cl)cc2)CC1 (configuration not stated)
inactive: Potency [1] | Potency [2] | Potency [3] | Potency [4]

NC(=O)NS(=O)(=O)c1ccc(N)cc1
inactive: Potency [1] | Potency [2] | Potency [3] | Potency [4]

COc1ccccc1O
inactive: Potency [1] | Potency [2] | Potency [3]
active: Potency [4] 28.2 µM

O=C(NCC(O)CO)c1c(I)c(C(=O)NCC(O)CO)c(I)c(N(CCO)C(=O)CO)c1I (configuration not stated)
inactive: Potency [1] | Potency [2] | Potency [3] | Potency [4]

C=C(CC)C(=O)c1ccc(OCC(=O)O)c(Cl)c1Cl
active: Potency [2] 13.3 µM | Potency [3] 15 µM | Potency [4] 9.2 µM
inactive: Potency [1]

C/C=C1\[C@H]2C=C(C)C[C@]1(N)c1ccc(=O)[nH]c1C2
inactive: Potency [1] | Potency [2] | Potency [3] | Potency [4]

CC(=O)N[C@@H](CCC(=O)O)C(=O)O
inactive: Potency [1] | Potency [2] | Potency [3] | activity (max response) [5] 10.8% | Potency [4]

C=Cc1c(C)c2cc3[nH]c(cc4nc(cc5nc(cc1[nH]2)C(C)=C5CCC(=O)O)C(CCC(=O)O)=C4C)c(C)c3C=C
inactive: Potency [1] | Potency [2] | Potency [3] | Potency [4]

CCCCOC(=O)CCCCCCCCC(=O)OCCCC
inactive: Potency [1] | Potency [2] | Potency [3] | activity (max response) [5] 11.1% | Potency [4]

CC(C)=CCC/C(C)=C/CC/C(C)=C/CCC(=O)OC/C=C(\C)CCC=C(C)C
inactive: Potency [1] | Potency [2] | Potency [3] | activity (max response) [5] 14.2% | Potency [4]

CC1(C)OC[C@@H]2O[C@@]3(C(=O)O)OC(C)(C)O[C@H]3[C@@H]2O1
inactive: Potency [1] | Potency [2] | Potency [3] | Potency [4]

C[C@H]1[C@H]2CC[C@H]3[C@@H]4CC=C5C[C@@H](N(C)C)CC[C@]5(C)[C@H]4CC[C@]23CN1C
inactive: Potency [1] | Potency [2] | Potency [3] | Potency [4]

CC(=O)N(CC(O)CO)c1c(I)c(C(=O)NCCO)c(I)c(C(=O)NCC(O)CO)c1I (configuration not stated)
inactive: Potency [1] | Potency [2] | Potency [3] | Potency [4]

COc1cc(C=O)ccc1O
inactive: Potency [1] | Potency [2] | Potency [3] | activity (max response) [5] 3.08% | Potency [4]

COC(=O)CCc1ccc(OCC(O)CNC(C)C)cc1 (configuration not stated)
inactive: Potency [1] | Potency [2] | Potency [3] | Potency [4]

CC(=O)CCCCn1c(=O)c2c(ncn2C)n(C)c1=O
inactive: Potency [1] | Potency [2] | Potency [3] | activity (max response) [5] 7.09% | Potency [4]

O=C1CC(c2ccc(Cl)cc2)CC(=O)N1
inactive: Potency [1] | Potency [2] | Potency [3] | activity (max response) [5] 13.6% | Potency [4]
